Screening data from PubChem.
EBV LMP1 NFkB: EBV LMP1-driven NF-kappaB luciferase reporter inhibitors, primary screen, cell-based, luminescence, single point; 0.69% of 350,000 active; AID 504558, 2011; LMP1-induced NF-kappaB luciferase reporter cells; inhibition, % at 12.5 µM; in the data active means inhibition above about 41%
TROY NFkB inh: inhibitors of TROY-driven NF-kB signaling, primary screen, Q293 LMP1-TROYcd cells, NF-kB luciferase, uHTS; Q293 LMP1-TROYcd NF-kB luciferase reporter, 4 h; inhibition, % at 10 µM; 0.98% of 360,000 active; AID 1347056, 2019;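 active means compounds whose plate-normalised and pattern-corrected inhibition of the luciferase reporter signal at the single screening dose is 50% or more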
MITF TRPM1 HTS: activators of MITF-driven TRPM1 promoter reporter, primary screen, cell-based, SK-MEL-5, luciferase, single point; activation, % at 12.5 µM; 0.75% of 300,000 active; SK-MEL-5 TRPM1-promoter luciferase, 24 h; % of positive control, neutral wells = 0;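 active means mean activation of at least 80% with every replicate also reaching 80%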
TRPM1 prom inh: inhibitors of MITF-dependent TRPM1 promoter reporter, primary screen, cell-based, SK-MEL-5, single point, luciferase; SK-MEL-5 TRPM1 promoter luciferase, 24 h; inhibition, % at 12.5 µM; 0.83% of 330,000 active; AID 488899, 2010;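 active means mean inhibition across replicates of 60% or more, whatever share of single replicates reaches that level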
TWEAK Fn14 block: inhibitors of TWEAK-Fn14 signaling, primary screen, luciferase reporter cells, uHTS. 2% of 360,000 active. TWEAK-stimulated Fn14 reporter cells, luciferase luminescence, 8 h. inhibition, % at 10 µM; in the data active means inhibition above about 50%
LGR2 inh: inhibitors of bursicon-induced LGR2 CRE-luciferase signal, primary screen, cell-based, HEK293, CRE-luciferase reporter, bursicon stimulation; Drosophila bursicon receptor LGR2 (rickets); bursicon-stimulated, 4 h; inhibition, % at 9.99 µM; 0.35% of 380,000 active;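 active means drop in luminescence signal, shown as inhibition above about 50% in the replicate tests, limit read from the data, passing the limit was not always enough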;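 further: agonist challenge used bursicon conditioned medium at about half maximal strength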
Numbers stand for hits; - = inactive; . = not tested or not shown. Rows were chosen to be rich in hits. Some 3% of all compounds tested hit in one or more screens of this group.

SMILES	EBV LMP1 NFkB	TROY NFkB inh	MITF TRPM1 HTS	TRPM1 prom inh	TWEAK Fn14 block	LGR2 inh
CCCN1[C@@H]2Cn3c(cccc3=O)[C@H]1[C@@H](C(=O)N(C)C)[C@@H]2CO	.	.	.	.	.	-
Cc1ccc(N2C(=O)NC(=O)/C(=C/C=C/c3ccco3)C2=O)cc1	-	-	-	73	-	-
CCOc1ccc(-c2c(C)n(-c3ccc(OCC)cc3)c3[n+]2CCCCC3)cc1	-	57	.	76	87	-
CC12CCC(=O)C=C1CCC1C2CCC2(C)C(O)CCC12 (stereo unspecified)	-	-	-	-	-	-
C#C[C@]1(O)CC[C@H]2[C@@H]3CCC4=CC(=O)CC[C@]4(C)[C@H]3CC[C@@]21C	81	-	-	-	-	-
N#Cc1cccc(-c2ccc([C@H]3[C@@H](CO)N4CCCCN(C(=O)Cc5ccccc5)C[C@@H]34)cc2)c1	.	.	.	.	.	-
O=C1NC(=O)N(Cc2ccccc2)C(=O)/C1=C\c1ccco1	-	-	-	-	-	-
CC(C)c1ccc(N2C(=O)NC(=O)/C(=C/C=C/c3ccco3)C2=O)cc1	-	-	-	99	-	-
CCCNC(=O)N1[C@@H]2c3ccc(-c4cccc(C(=O)N(C)C)c4)c(=O)n3C[C@H]1[C@H](CO)[C@H]2C(=O)O	.	.	.	.	.	-
COC(=O)[C@@H]1[C@@H](CO)[C@@H]2Cn3c(ccc(-c4ccccc4F)c3=O)[C@H]1N2Cc1ccccc1	.	.	.	.	.	-
COc1cccc(C(c2nnnn2-c2ccc3c(c2)OCCO3)N2CCC(n3c(=O)[nH]c4ccccc43)CC2)c1OC (stereo unspecified)	.	-	.	.	-	-
CCCCN1C(=O)/C(=C/C=C/c2ccco2)C(=O)NC1=S	-	-	-	-	-	-
CCCNC(=O)[C@@H]1[C@@H](CO)[C@@H]2Cn3c(cccc3=O)[C@@H]2N1CC	.	.	.	.	.	-
O=C1Nc2ccccc2/C1=C/c1cnc[nH]1	-	-	-	-	-	-
O=C(Cc1ccccc1)N1CCCCN2[C@H](CO)[C@H](c3ccc(C#Cc4ccccc4)cc3)[C@@H]2C1	.	.	.	.	.	-
O=C(C1CC1)N1C[C@@H]2N[C@H](C1)[C@@H]2c1ccc(-c2ccncc2)cc1	.	.	.	.	.	65
COC(=O)c1c(C)n(Cc2ccc3c(c2)OCO3)c2ccc(O)cc12	-	-	-	-	53	-
Fc1ccc(C(OCCN2CCN(CCCc3ccccc3)CC2)c2ccc(F)cc2)cc1	-	-	-	-	-	-
COc1ccc(O)c2c(=O)c3c(OC)cc4c(c3oc12)C1C=COC1O4 (stereo unspecified)	64	-	-	-	-	-
CC(C)c1ccc(N2C(=O)CC(=O)NC2=O)cc1	-	-	-	-	-	-
COc1cc(/C=C2\C(=O)NC(=O)N(c3ccccc3)C2=O)cc(OC)c1OC	-	-	-	-	-	.
CCc1ccc(N2C(=O)NC(=O)/C(=C\C=C\c3ccco3)C2=O)cc1	-	-	-	102	-	-
COc1ccc(C#Cc2ccc([C@@H]3[C@@H](CO)N4CCCCN(C(=O)Cc5ccncc5)C[C@H]34)cc2)cc1	.	.	.	.	.	-
O=C1NC(=O)N(c2ccccc2)C(=O)/C1=C\C=C\c1ccccc1	-	-	.	74	67	-
Cc1cc(C)cc(N2C(=O)NC(=O)/C(=C\C=C\c3ccco3)C2=O)c1	-	-	-	94	-	-
SMILES	EBV LMP1 NFkB	TROY NFkB inh	MITF TRPM1 HTS	TRPM1 prom inh	TWEAK Fn14 block	LGR2 inh
COC(=O)[C@@H]1[C@@H](CO)[C@@H]2Cn3c(ccc(-c4ccc(F)cc4)c3=O)[C@H]1N2Cc1cccnc1	.	.	.	.	.	-
CC=Cc1ccc2n(c1=O)C[C@H]1[C@H](CO)[C@@H](C(=O)OC)[C@@H]2N1CC1CCCCC1 (mixture of isomers)	.	.	.	.	.	-
O=c1[nH]c2ccccc2n1C1CCN(C(c2ccccc2)c2nnnn2-c2ccc3c(c2)OCCO3)CC1 (stereo unspecified)	.	-	.	.	52	-
N#Cc1cccc(-c2ccc([C@@H]3[C@H](CO)N4CCCCN(C(=O)Cc5ccccc5)C[C@@H]34)cc2)c1	.	.	.	.	.	-
CC1=C(O)C(=O)C=C2C1=CC=C1C2(C)CCC2(C)C3CC(C)(C(=O)O)CCC3(C)CCC12C (stereo unspecified)	88	89	-	94	106	.
COC(=O)[C@@H]1[C@@H](CO)[C@@H]2Cn3c(ccc(-c4cccnc4)c3=O)[C@H]1N2CCc1ccccc1	.	.	.	.	.	-
COc1cccc2c1C(=O)c1c(O)c3c(c(O)c1C2=O)CC(O)(C(C)=NO)CC3OC1CC(N)C(O)C(C)O1 (stereo unspecified)	42	-	.	70	-	63
CCOc1ccc(N2C(=O)/C(=C/c3ccco3)C(=O)NC2=S)cc1	-	-	-	-	57	.
O=C(Cc1cccnc1)N1CCCCN2[C@H](C1)[C@H](c1ccc(/C=C/c3ccccc3)cc1)[C@@H]2CO	.	.	.	.	.	-
COC(=O)[C@H]1[C@H](CO)[C@H]2Cn3c(ccc(C4=CCCCC4)c3=O)[C@@H]1N2Cc1ccccn1	.	.	.	.	.	-
O=C(Cc1ccccc1)N1C[C@@H]2[C@H](c3ccccc31)[C@H](CO)N2Cc1ccccc1	.	.	.	.	.	-
COC(=O)[C@@H]1[C@@H](CO)[C@@H]2Cn3c(ccc(-c4ccncc4)c3=O)[C@H]1N2CCc1ccccc1	.	.	.	.	.	-
CC(C)(C)c1cc(C=C(C#N)C#N)cc(C(C)(C)C)c1O	-	57	-	84	73	-
Nc1ccccc1C(=O)OCCOc1ccccc1	-	-	-	-	67	.
O=C1NC(=O)N(Cc2ccc(F)cc2)C(=O)/C1=C\C=C\c1ccco1	-	-	-	93	-	-
COc1ccc2c(c1)/C(=C/c1cnc[nH]1)C(=O)N2	88	-	-	-	-	95
CCCNC(=O)N1[C@@H]2c3ccc(-c4ccccc4OC)c(=O)n3C[C@H]1[C@H](CO)[C@H]2C(=O)OC	.	.	.	.	.	-
O=C1CC(=O)N(c2ccc(Cl)cc2)C(=O)N1	64	-	-	-	-	-
N#Cc1cccc(-c2ccc([C@H]3[C@@H](CO)N4CCCCN(C(=O)Cc5ccncc5)C[C@@H]34)cc2)c1	.	.	.	.	.	-
O=C(C1CC1)N1C[C@@H]2N[C@H](C1)C2c1ccc(-c2cncnc2)cc1 (stereo partly specified)	.	.	.	.	.	-
COC(=O)[C@@H]1[C@@H](CO)[C@@H]2Cn3c(ccc(-c4ccccc4)c3=O)[C@H]1N2C(=O)c1ccccc1F	.	.	.	.	.	-
C=CC[C@@H](CC/C=C/C=C/CC/C=C\[C@@H]1CSC([C@@H]2C[C@@H]2C)=N1)OC	-	-	-	67	-	.
CCC(=O)O[C@H]1CC[C@H]2[C@@H]3CCC4=CC(=O)CC[C@]4(C)[C@H]3CC[C@]12C	87	-	-	-	-	-
